Assay results: PubChem BioAssay AID1851 (National Center for Advancing Translational Sciences (NCATS), 2009)
Several values for one entry are separate records, joined by “and”; a condition that tells them apart may be missing. Equal values may be shown once. Among all 16,000 compounds or so, about 5,700 (36%) were called active. Another 24% or so got no clear call; they are omitted. Calls follow the shape of the dose curve; as a rule, active = well fitted curve in the direction sought with a large enough effect; inconclusive = small, poorly fitted or top-dose-only effect, or effect the other way; inactive = no such curve, though single readings can be large or run the other way. The list shows a part of the results.

Each molecule was assayed against Cytochrome P450 1A2 (Homo sapiens) (UniProt P05177) (assay: Cytochrome panel assay with activity outcomes). Conditions: recombinant CYP, pro-luciferin dealkylation, luminescence, p450-cyp1a2; series mostly up to 57.1 µM.
Cytochrome P450 1A2 (Homo sapiens), sequence (P05177 whole entry, looked up): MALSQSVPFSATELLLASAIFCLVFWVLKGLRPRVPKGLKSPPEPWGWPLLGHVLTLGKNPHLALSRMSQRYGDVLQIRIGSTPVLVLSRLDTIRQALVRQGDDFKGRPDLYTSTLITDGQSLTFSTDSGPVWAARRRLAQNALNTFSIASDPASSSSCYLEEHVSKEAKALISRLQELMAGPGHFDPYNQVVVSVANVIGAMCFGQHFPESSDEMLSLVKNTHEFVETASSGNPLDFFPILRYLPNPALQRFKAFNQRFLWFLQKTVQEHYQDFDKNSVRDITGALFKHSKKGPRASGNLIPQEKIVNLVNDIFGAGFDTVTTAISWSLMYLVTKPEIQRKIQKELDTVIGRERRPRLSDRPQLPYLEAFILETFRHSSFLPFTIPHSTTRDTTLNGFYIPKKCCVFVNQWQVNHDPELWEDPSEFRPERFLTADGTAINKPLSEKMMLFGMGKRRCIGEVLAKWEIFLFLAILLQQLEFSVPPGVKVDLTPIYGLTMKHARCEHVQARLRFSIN
% is scaled to controls: 0 for no effect and ±100 for the full control effect.

AC50, active:
CCn1c(SCc2cccc(C)c2)nnc1-c1ccc(C)cc1 17.8 µM, CNC(=O)c1sc(SC)cc1-c1ccc(Cl)cc1 0.355 µM, COCCCNCCCCOc1c(Cl)cc(C)cc1Br 0.562 µM, COCC(=O)N1CCC2(CC1)CN(C(=O)Nc1ccccc1)C2 12.6 µM, COc1cc(CNCc2cccs2)ccc1OCC(=O)NC(C)(C)C 3.16 µM, O=C(Nc1ccccc1)N1CCCC2(CCN(C(=O)c3ccco3)CC2)C1 20 µM, Cc1ccc(S(=O)(=O)N[C@H](C(=O)Oc2ccc3c(C(F)(F)F)cc(=O)oc3c2)c2ccccc2)cc1 1.78 µM, Cc1ccc(-c2nn(-c3ccccc3)cc2/C=N/NS(=O)(=O)c2ccccc2)cc1 4.47 µM, COc1cccc(-c2nccc(NCc3ccccc3OC)n2)c1 1.26 µM, CCNc1ncc2nc(-c3ccccc3)c(=O)n(C3CC3)c2n1 2.51 µM, CN(C)S(=O)(=O)c1cccc(NC(=O)COC(=O)c2ccc(Br)o2)c1 14.1 µM, N=C(N)S[C@H]1c2ccccc2-c2cc([N+](=O)[O-])ccc21 0.158 µM, Clc1ccccc1-c1nc(NCc2cccnc2)c2ccccc2n1 0.631 µM, S=C(Nc1ccc2c(c1)Cc1ccccc1-2)Nc1ccc2c(c1)Cc1ccccc1-2 0.2 µM, CCc1ccc(N(C(=O)c2csnn2)C(C(=O)NC(C)(C)C)c2ccncc2)cc1 (configuration not stated) 22.4 µM, COc1cc(-c2nc3ccccn3c2/N=C/c2ccccc2)ccc1O 3.16 µM, COc1cc(OC)c2nc(C)c3c(c2c1)N(c1ccc(O)cc1)CC3 2.24 µM, O=C(NN=C1c2ccccc2-c2ccccc21)c1ccccn1 0.501 µM, N#Cc1cccc(-c2cc(-n3ccnc3)ncn2)c1 0.126 µM, O=C(CSCc1cccc(Cl)c1)NCc1ccc2c(c1)OCO2 3.16 µM, CSc1nnnc2ccccc12 3.16 µM, CCOc1ccc2nc(N3CCCCCC3)sc2c1 2.82 µM, CCOC(=O)c1cc2c(C(F)(F)F)cc(-c3ccccc3)nc2o1 3.55 µM, Cc1ccc(C)c(NC(=O)c2ncn[nH]2)c1 15.8 µM, O=C(NCCc1ccc(O)cc1)c1ccc(Cl)cc1 14.1 µM, CCNc1ncc2nc(-c3ccc(F)cc3)c(=O)n(C)c2n1 0.501 µM, CN1CCN(c2nc3cc(C(F)(F)F)ccc3n3cccc23)CC1 200 nM and 39.8 nM, Cc1noc(C)c1-c1nccc(NCc2ccccc2)n1 0.794 µM, CN(C)CC/C=C1\c2ccccc2Sc2ccc(Cl)cc21 1.58 µM, CCCCOc1ccc(CC(=O)NO)cc1 1.58 µM, COc1cc(CNC(=O)CCCC/C=C\C(C)C)ccc1O 1.58 µM and 3.16 µM, Cn1c(=O)c(-c2cc(F)cc(F)c2)nc2cnc(Oc3ccccc3)nc21 2 µM, COc1ccc(C(=O)NCC(=O)OCc2cccc(Br)c2)cc1 6.31 µM, O=C(Cn1cccc1C(=O)c1ccccc1)NCc1cccs1 20 µM, Cn1cccc1C(=O)C(=O)Nc1cccc(Cl)c1Cl 17.8 µM, N#CCCn1c(=O)c(-c2ccc(F)cc2)nc2cnc(OCc3ccccc3)nc21 1.58 µM, O=C1c2ccc3c4c(ccc(c24)C(=O)N1c1ccc2ccccc2c1)CC3 0.794 µM, COc1cc(N=c2ssnc2Cl)cc(OC)c1OC 3.16 µM, Cc1cccc(OCCCC(=O)Nc2ccccc2C(F)(F)F)c1 11.2 µM, Cc1cc(C(=O)c2cnc(/N=C/N(C)C)s2)cc(C)c1O 12.6 µM, O=C(Nc1ccccc1)N1CCCC(c2nc(-c3ccc(F)cc3)no2)C1 (configuration not stated) 25.1 µM, CCOC(=O)C1=C(C)NC(C)=C(C(=O)OCC)C1c1sccc1C 5.01 µM, Fc1ccc(COc2ccc(Br)cc2CNCc2ccncc2)cc1 0.316 µM, CSc1nnc(-c2ccc(Cl)cc2Cl)o1 2.51 µM, Fc1ccc([C@H]2CCNC[C@H]2COc2ccc3c(c2)OCO3)cc1 3.16 µM, N#Cc1sc2nc(-c3cccs3)cc(-c3ccc(Cl)cc3)c2c1N 1.26 µM, COC(=O)c1cc(NC(=O)/C=C/c2ccc3c(c2)OCO3)cc(C(=O)OC)c1 12.6 µM, O/N=C/c1ccccc1OCc1ccc(Cl)cc1 2.24 µM, Cc1ccc(OCCCC(=O)NCc2ccco2)cc1 14.1 µM, O=C(CSc1ccccn1)Nc1nc2ccc(Br)cc2s1 2.51 µM

AC50, inactive:
COc1ccc(/C=C/C(=O)Oc2cccc(/C=N/NC(=O)COc3c(C)cccc3C)c2)cc1, COC(=O)[C@H](CCSC)NC(=O)NCc1ccccc1F, CC1(C)C2([N+](=O)[O-])CN3CC1([N+](=O)[O-])CN(C2)C3c1ccccc1 (configuration not stated), O=C(O)Cc1ccc2c(c1)N(S(=O)(=O)c1cccc(C(F)(F)F)c1)CC(C(=O)O)O2 (configuration not stated), CNC(=O)[C@@H]1O[C@@H](n2cnc3c(NCc4ccc(N)cc4)ncnc32)[C@@H](O)[C@H]1O, O[C@@](CCN1CCCCC1)(c1ccccc1)[C@@H]1C[C@H]2C=C[C@@H]1C2, O=S(=O)(Nc1cccnc1Cl)c1ccc2c(c1)OCCO2, NC(=O)CNC(=O)[C@@H]1CC2(CC(c3ccc(Cl)cc3)=NO2)CN1C(=O)c1ccccc1 (some centres not stated), O=C(Cn1cnc([N+](=O)[O-])c1)NCc1ccc(F)cc1, CCN1CCCC1CNC(=O)C(=O)Nc1ccccc1OC (configuration not stated), COc1ccc(Cn2nnnc2C(c2ccccc2Cl)N2CCC(C(N)=O)CC2)cc1 (configuration not stated), CCOC(=O)CSc1nnc(Cc2cc(=O)[nH]c(=O)[nH]2)n1-c1cccc(OC)c1, CCC/C=C(\CCC)C(NS(=O)(=O)CC12CCC(CC1=O)C2(C)C)c1ccc(C(=O)OC)cc1 (configuration not stated), NC(=O)/C(=N\O)c1ccccc1, N#CCCn1c(=O)c(-c2cccc(C#N)c2)nc2cnc(Oc3cccc(Cl)c3)nc21, COC(=O)c1ccc(NC(=S)N2CCN(Cc3cccc(C)c3)CC2)cc1, NC1(C(=O)O)C[C@H](C(=O)O)[C@H](C(=O)O)C1 (some centres not stated), Cc1ccccc1OCCCN1CCCC1, CC(C)CC(=O)Nc1ccccc1-c1nnn(CC(=O)N2CCc3ccccc3C2)n1, COC(=O)C1=C(C)NC2=C(C(=O)CCC2)C1c1cn(Cc2ccc(Cl)cc2Cl)nc1-c1ccccc1 (configuration not stated), CC(=O)N1CCC2(CC1)CCN(c1ccncc1)CC2, Cc1ccc(NC(=O)CSCC(=O)Nc2ccc(N3CCOCC3)c(Cl)c2)cc1, CCCCCCC(C)n1cc(C(C)=O)c(=O)[nH]c1=O (configuration not stated), CC(=O)Nc1ccc(C#Cc2ccc(NC(C)=O)cc2)cc1, CCOC(=O)c1c(NC(=O)c2ccc(N3CCOCC3)c([N+](=O)[O-])c2)sc(C)c1C, FC(F)(F)c1cc(CN2CCCC3(CCNCC3)C2)cc(C(F)(F)F)c1, Cc1cccc(C(=O)N2CCC(c3nc(-c4ccc(S(=O)(=O)N5CCOCC5)cc4)no3)CC2)c1, CC[N+](CC)(CC(=O)Nc1c(C)cccc1C)Cc1ccccc1, Cc1nonc1NC(=O)N1CCCC1, CC(C)CC(C(=O)NCC1CCCO1)N(C(=O)Cn1nnc(-c2ccc(F)cc2)n1)c1cccc(C(F)(F)F)c1 (configuration not stated), NC(=O)c1ccc(NC(=O)C2CCCO2)cc1 (configuration not stated), CCCCN(C)S(=O)(=O)c1ccc(C(=O)Nc2nnc(CSC)o2)cc1, O=C(c1ccc(Cl)cc1)N1CCN(c2cc(=O)[nH]nc2-c2ccccc2)CC1

activity, negative = inhibition, inactive:
O=C(O)/C=C(/C(=O)O)[C@]12CCN3CC4=CCO[C@@H]5CC(=O)N[C@@H]1[C@H]5[C@H]4C[C@H]32 -15% [at 2.29 µM], CC1(C)[C@@H]2CC[C@]1(CC(=O)O)[C@H](Cl)C2 -14.2% [at 11.4 µM], NC(N)=NC(N)=Nc1ccc(S(=O)(=O)O)cc1 -8.09% [at 11.4 µM], O=C(O)C1=C/C(=C(/c2ccccc2)c2cc(C(=O)O)c(O)c3ccccc23)c2ccccc2C1=O -21.5% [at 11.4 µM] and -13.1% [at 11.4 µM], c1c[nH]c(CN2CCOCC2)n1 6.41% [at 11.4 µM], CO[C@@H]1COC(=O)C/C=C\[C@H](C)[C@H](OC)COC(=O)[C@H]2CCCN2C(=O)C/C=C\[C@H]1C 1.02% [at 11.4 µM], Cc1ccc(S(=O)(=O)N[C@H]2COC(=O)C/C=C\[C@@H](C)[C@H](NS(=O)(=O)c3ccc(C)cc3)COC(=O)C/C=C\[C@H]2C)cc1 -0.94% [at 11.4 µM], CCOC(=O)CCN1C(=O)[C@H]2[C@H]3[C@H](O)[C@H](O)C/C(=N/OCC(C)C)[C@@H]3CC[C@@H]2C1=O -8.45% [at 11.4 µM], O=C1[C@H]2[C@H]3[C@H](O)[C@H](O)C/C(=N/OC[C@@H](O)COCc4ccco4)[C@@H]3CC[C@@H]2C(=O)N1Cc1ccccc1 11.1% [at 11.4 µM], COC(=O)C/C=C\[C@@H](C)[C@@H]1C=C[C@H](OC(C)=O)[C@H](COC(C)=O)O1 -1.57% [at 11.4 µM], COc1ccc(O[C@H]2C=C[C@@H](c3ccccc3)O[C@@H]2CO/N=C(\C)CCN2CCCCc3nc(C)c(C)cc32)cc1 0.173% [at 11.4 µM], Cc1ccc(S(=O)(=O)Nc2ccccc2C=O)cc1 -16% [at 11.4 µM], Nc1nc2c(c(=O)[nH]1)N[C@H](CCNc1ccc(C(=O)O)cc1)CN2 -4.28% [at 11.4 µM], O=c1n(-c2ccccc2)c(=O)n2n1CC[C@H]1/C(=N\OC[C@@H](O)COCc3ccco3)[C@H]3O[C@@H]3[C@@H](O)[C@@H]12 -3.26% [at 11.4 µM] and -7.74% [at 11.4 µM]
